According to PubChem BioAssay (EPA / NIEHS):
Records with an inconclusive call do not appear. Calls of active or inactive are those of the source. Rule for the calls: active = hit-call score of the fitted dose curve at least 0.9, where 1 is the maximum; inconclusive = response in the unintended direction; inactive = score below 0.9.

Assays:
[1] = read-out: Cytochrome P450 2B6 (Homo sapiens) (UniProt P20813); test: CLD_CYP2B6_24hr: CellzDirect (CLD) Gene Expression Assay for xenobiotic metabolism (CYP2B6) at 24 hours (AID 2283686)
Method in brief: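 qNPA chemiluminescent measurement of mRNA at 24 hours in human primary hepatocyte cultures from two donor preparations, with daily fresh dosing and 0.2% DMSO vehicle as baseline. Morphology-based cytotoxicity flagged yes/no.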

[2] = read-out: Cytochrome P450 3A4 (Homo sapiens) (UniProt P08684); test: CLD_CYP3A4_24hr: CellzDirect (CLD) Gene Expression Assay for xenobiotic metabolism (CYP3A4) at 24 hours (AID 2283689)
Method in brief: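 CYP3A4 mRNA induction read by quantitative nuclease protection (chemiluminescence) 24 hr after dosing. Cultured human hepatocytes (two donor preparations) treated daily, vehicle 0.2% DMSO; phase-contrast morphology annotates cytotoxicity.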

[3] = read-out: Glyceraldehyde-3-phosphate dehydrogenase (Homo sapiens) (UniProt P04406); test: CLD_GAPDH_24hr: CellzDirect (CLD) Gene Expression Assay for Baseline Control (Glyceraldehyde 3-phosphate dehydrogenase) at 24 hours (AID 2283692)
Method in brief: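 GAPDH baseline-control readout: qNPA chemiluminescent mRNA signal in human primary hepatocytes harvested 24 h after daily dosing, normalised to 0.2% DMSO with positive fitting direction; cytotoxicity annotated by phase-contrast morphology.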

[4] = read-out: ABC Transporter (ABCB1), ABCB1 (gene 5243); test: CLD_ABCB1_48hr: CellzDirect (CLD) Gene Expression Assay for ABC Transporter (ABCB1) at 48 hours (AID 2283695)
Method in brief: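 ABCB1 mRNA was measured by quantitative nuclease protection assay (chemiluminescence) 48 h after dosing. Human hepatocyte cultures from two separate donors received fresh dosing solutions daily for two days, with 0.2% DMSO as vehicle. Positive-direction fit against DMSO.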

[5] = read-out: Broad substrate specificity ATP-binding cassette transporter ABCG2 (Homo sapiens) (UniProt Q9UNQ0); test: CLD_ABCG2_24hr: CellzDirect (CLD) Gene Expression Assay for ABC Transporter (ABCG2) at 24 hours (AID 2283685);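 for AC50: AC50 is for induction meaning signal gain over DMSO vehicle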
Method in brief: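 ABCG2 mRNA induction, read as gain of chemiluminescent signal over 0.2% DMSO, was measured by quantitative nuclease protection at 24 h. Cultured human liver hepatocytes were given fresh dosing solutions of test chemicals at several concentrations each day.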

[6] = read-out: Cytochrome P450 2C19 (Homo sapiens) (UniProt P33261); test: CLD_CYP2C19_24hr: CellzDirect (CLD) Gene Expression Assay for xenobiotic metabolism (CYP2C19) at 24 hours (AID 2283687);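 note: activity means mRNA induction above DMSO vehicle baseline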
Method in brief: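 CYP2C19 mRNA was quantified by qNPA chemiluminescence after 24 h of daily dosing of cultured human primary hepatocytes from two donors; vehicle was 0.2% DMSO, and increases over DMSO baseline were fitted.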

[7] = read-out: alkyl and aryl transferase (GSTA2), GSTA2 (gene 2939); test: CLD_GSTA2_24hr: CellzDirect (CLD) Gene Expression Assay for alkyl and aryl transferase (GSTA2) at 24 hours (AID 2283693)
Method in brief: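 GSTA2 transcript levels were quantified by quantitative nuclease protection assay in primary human hepatocytes 24 h after daily dosing with fresh solutions at multiple concentrations; 0.2% DMSO vehicle as baseline, cytotoxicity flagged morphologically.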

[8] = read-out: sulfotransferase (SULT2A), SULT2A1 (gene 6822); test: CLD_SULT2A_24hr: CellzDirect (CLD) Gene Expression Assay for sulfotransferase (SULT2A) at 24 hours (AID 2283694);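 for AC50: potency for increased SULT2A1 mRNA level as induction over DMSO baseline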
Method in brief: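 mRNA is measured by qNPA: probe hybridisation, S1 nuclease digestion, chemiluminescence, in lysates from human primary hepatocytes harvested 24 h after daily dosing. Vehicle was 0.2% DMSO. Phase-contrast microscopy flagged cytotoxicity (yes/no).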

[9] = read-out: glucuronosyltransferase (UGT1A1), UGT1A1 (gene 54658); test: CLD_UGT1A1_24hr: CellzDirect (CLD) Gene Expression Assay for glucuronosyltransferase (UGT1A1) at 24 hours (AID 2283696)
Method in brief: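 UGT1A1 transcript induction was measured by quantitative nuclease protection assay (chemiluminescence) in human hepatocyte cultures 24 h after daily fresh dosing, with 0.2% DMSO as vehicle and baseline.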

[10] = read-out: Cytochrome P450 3A4 (Homo sapiens) (UniProt P08684); test: CLD_CYP3A4_48hr: CellzDirect (CLD) Gene Expression Assay for xenobiotic metabolism (CYP3A4) at 48 hours (AID 2283698)
Method in brief: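 CYP3A4 induction read by qNPA chemiluminescence after 48 h, with fresh dosing solutions on consecutive days, in cultured human hepatocytes (two donors). Vehicle 0.2% DMSO as baseline; microscopy-based cytotoxicity annotated yes/no alongside data.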

Measured: AC50

Glyceraldehyde-3-phosphate dehydrogenase (Homo sapiens), sequence (P04406 whole entry, looked up): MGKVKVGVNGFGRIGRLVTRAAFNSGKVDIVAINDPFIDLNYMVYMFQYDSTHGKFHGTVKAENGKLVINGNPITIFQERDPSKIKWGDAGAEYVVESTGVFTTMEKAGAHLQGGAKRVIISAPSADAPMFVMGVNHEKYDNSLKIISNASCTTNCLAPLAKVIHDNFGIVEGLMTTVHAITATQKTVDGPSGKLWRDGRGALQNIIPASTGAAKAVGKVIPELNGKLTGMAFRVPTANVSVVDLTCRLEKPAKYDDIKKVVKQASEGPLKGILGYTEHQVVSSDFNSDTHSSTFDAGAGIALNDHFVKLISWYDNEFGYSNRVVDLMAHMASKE
Cytochrome P450 2C19 (Homo sapiens), sequence (P33261 whole entry, looked up): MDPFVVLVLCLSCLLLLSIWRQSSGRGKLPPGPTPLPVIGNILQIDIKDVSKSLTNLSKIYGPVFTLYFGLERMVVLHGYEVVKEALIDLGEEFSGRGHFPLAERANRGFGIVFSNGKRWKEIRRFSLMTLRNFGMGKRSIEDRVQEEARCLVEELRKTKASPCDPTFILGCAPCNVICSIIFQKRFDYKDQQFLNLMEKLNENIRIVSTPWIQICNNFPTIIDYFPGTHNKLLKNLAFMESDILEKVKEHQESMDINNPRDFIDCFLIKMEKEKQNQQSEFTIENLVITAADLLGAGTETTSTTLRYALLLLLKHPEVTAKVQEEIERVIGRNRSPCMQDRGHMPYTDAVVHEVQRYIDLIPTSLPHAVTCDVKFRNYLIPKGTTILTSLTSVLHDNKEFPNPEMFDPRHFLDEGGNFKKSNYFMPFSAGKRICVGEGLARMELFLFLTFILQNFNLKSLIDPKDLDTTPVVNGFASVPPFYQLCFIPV
Broad substrate specificity ATP-binding cassette transporter ABCG2 (Homo sapiens), sequence (Q9UNQ0 whole entry, looked up): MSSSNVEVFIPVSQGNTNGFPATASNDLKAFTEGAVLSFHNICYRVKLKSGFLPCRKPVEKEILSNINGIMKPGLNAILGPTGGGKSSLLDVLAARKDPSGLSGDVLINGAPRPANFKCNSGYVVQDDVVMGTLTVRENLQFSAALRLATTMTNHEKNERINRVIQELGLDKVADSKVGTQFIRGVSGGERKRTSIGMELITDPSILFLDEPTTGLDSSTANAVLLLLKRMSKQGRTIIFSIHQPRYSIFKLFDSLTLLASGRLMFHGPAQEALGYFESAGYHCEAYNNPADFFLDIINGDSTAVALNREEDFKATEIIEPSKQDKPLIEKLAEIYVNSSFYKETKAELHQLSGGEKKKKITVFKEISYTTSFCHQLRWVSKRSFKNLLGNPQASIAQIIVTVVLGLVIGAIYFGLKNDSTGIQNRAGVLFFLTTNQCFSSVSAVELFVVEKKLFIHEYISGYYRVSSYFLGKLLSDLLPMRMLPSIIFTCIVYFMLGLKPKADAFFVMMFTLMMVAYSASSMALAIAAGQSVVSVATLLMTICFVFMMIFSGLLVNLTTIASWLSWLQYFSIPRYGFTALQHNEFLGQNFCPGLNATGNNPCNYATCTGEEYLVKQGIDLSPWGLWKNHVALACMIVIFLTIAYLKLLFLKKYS
Cytochrome P450 3A4 (Homo sapiens), sequence (P08684 whole entry, looked up): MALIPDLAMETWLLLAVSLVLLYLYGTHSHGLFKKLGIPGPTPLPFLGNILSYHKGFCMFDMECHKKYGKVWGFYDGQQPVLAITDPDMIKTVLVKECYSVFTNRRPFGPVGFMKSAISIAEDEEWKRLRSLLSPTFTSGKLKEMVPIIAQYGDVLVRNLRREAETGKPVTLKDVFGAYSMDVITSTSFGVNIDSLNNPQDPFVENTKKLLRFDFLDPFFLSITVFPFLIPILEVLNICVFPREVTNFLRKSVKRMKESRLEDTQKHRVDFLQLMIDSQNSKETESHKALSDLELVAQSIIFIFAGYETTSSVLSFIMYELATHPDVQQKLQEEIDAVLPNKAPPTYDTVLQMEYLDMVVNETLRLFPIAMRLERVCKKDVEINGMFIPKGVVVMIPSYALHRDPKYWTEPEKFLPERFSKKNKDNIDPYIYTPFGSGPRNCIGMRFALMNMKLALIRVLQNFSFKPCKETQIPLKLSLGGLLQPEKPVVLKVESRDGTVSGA

COP(=O)(NC(C)=O)SC (centres undefined)
inactive: [1] | [2] | [3] | [4]

O=c1ccc(=O)[nH][nH]1
inactive: [5] | [6] | [3] | [4]

CCCOc1nn(C(=O)NS(=O)(=O)c2ccccc2C(=O)OC)c(=O)n1C
inactive: [1] | [3] | [7] | [8] | [4] | [9]
active: [2] 9.43 µM | [10] 36.4 µM

CC(Oc1cccc(Cl)c1)C(=O)O (centres undefined)
inactive: [3] | [8] | [4]

COP(=O)(OC)OC(Br)C(Cl)(Cl)Br (centres undefined)
inactive: [1] | [6] | [7] | [4] | [10]

CCNc1nc(Cl)nc(NC(C)(C)C#N)n1
active: [1] 3.69 µM | [2] 4.74 µM | [10] 20 µM
inactive: [6] | [7] | [8] | [4]

CCC(CC)Nc1c([N+](=O)[O-])cc(C)c(C)c1[N+](=O)[O-]
active: [1] 11.4 µM | [10] 20 µM
inactive: [6] | [7] | [8] | [4]

CNc1cnn(-c2cccc(C(F)(F)F)c2)c(=O)c1Cl
active: [1] 6.64 µM | [2] 5.8 µM | [10] 13.6 µM
inactive: [8] | [4] | [9]

CCOP(=S)(OCC)Oc1ccc2c(C)c(Cl)c(=O)oc2c1
inactive: [6] | [7] | [8] | [4]
active: [1] 1.28 µM

CCC(=O)Nc1ccc(Cl)c(Cl)c1
inactive: [2] | [8] | [10]
active: [1] 3.95 µM

CCC(=NOC/C=C/Cl)C1=C(O)CC(C2CCOCC2)CC1=O (centres undefined)
inactive: [1] | [2] | [3] | [4]

CCc1cccc(C)c1N(C(=O)CCl)C(C)COC (centres undefined)
active: [1] 1.61 µM | [2] 8.71 µM | [10] 3.97 µM
inactive: [6] | [8] | [4] | [9]

CC(C)[C@H](C(=O)O[C@H](C#N)c1cccc(Oc2ccccc2)c1)c1ccc(Cl)cc1
inactive: [1] | [6] | [2] | [7] | [8] | [4]
active: [10] 20 µM

CNC(=O)ON=C(SC)C(=O)N(C)C
inactive: [1] | [6] | [2] | [3] | [7] | [4]

C=C(C)[C@H]1Cc2c(ccc3c2O[C@@H]2COc4cc(OC)c(OC)cc4[C@@H]2C3=O)O1
inactive: [6] | [2] | [7] | [4]
active: [5] 6.65 µM | [8] 3.88 µM

COP(=O)(OC)C(O)C(Cl)(Cl)Cl (centres undefined)
inactive: [5] | [7] | [4]

CCCCN(CC)c1c([N+](=O)[O-])cc(C(F)(F)F)cc1[N+](=O)[O-]
inactive: [7] | [8] | [4]
active: [1] 7.3 µM | [2] 6.35 µM | [9] 9.11 µM | [10] 6.48 µM

CCOP(=O)(NC(C)C)Oc1ccc(SC)c(C)c1 (centres undefined)
inactive: [6] | [3] | [7] | [8] | [4]
active: [1] 6.17 µM

CN(C)[C@@H]1C(=O)C(C(N)=O)=C(O)[C@@]2(O)C(=O)C3=C(O)c4c(O)cccc4[C@@](C)(O)[C@H]3[C@H](O)[C@@H]12
inactive: [1] | [6] | [2] | [3] | [7] | [8] | [10]

CCOP(=S)(OCC)Oc1ccc([N+](=O)[O-])cc1
active: [1] 0.828 µM | [2] 5.25 µM | [10] 2.92 µM
inactive: [8] | [9]

CN1COCN(Cc2cnc(Cl)s2)C1=N[N+](=O)[O-]
inactive: [1] | [6] | [2] | [8] | [10]

COP(=O)(OC)SCn1c(=O)oc2cc(Cl)cnc21
inactive: [5] | [6] | [2] | [7] | [8] | [4] | [9] | [10]

CCOP(=S)(OCC)Oc1cc(C)nc(C(C)C)n1
inactive: [6] | [7] | [8]
active: [1] 0.747 µM

Cc1cc(C2CC2)nc(Nc2ccccc2)n1
active: [1] 3.97 µM
inactive: [9] | [10]

CC(C1CC1)C(O)(Cn1cncn1)c1ccc(Cl)cc1 (centres undefined)
active: [1] 4.02 µM | [2] 3.78 µM | [10] 20 µM
inactive: [6] | [7] | [8] | [9]

C[N+]1(C)CCCCC1
active: [2] 1.89 µM
inactive: [5] | [7] | [4] | [9]

CCCCOC(=O)c1ccccc1C(=O)O
inactive: [5] | [6] | [3] | [7] | [10]

CCc1cnc(C2=NC(C)(C(C)C)C(=O)N2)c(C(=O)O)c1 (centres undefined)
inactive: [1] | [6] | [2] | [3] | [7] | [4] | [10]

CSc1nc(NC(C)C)nc(NC(C)C)n1
active: [1] 2.99 µM | [2] 3.97 µM | [10] 3.24 µM
inactive: [6] | [7] | [8] | [4]

O=[N+]([O-])c1cc(C(F)(F)F)c(Cl)c([N+](=O)[O-])c1Nc1ncc(C(F)(F)F)cc1Cl
inactive: [1] | [2] | [10]

O=C(O)c1cc(Oc2ccc(C(F)(F)F)cc2Cl)ccc1[N+](=O)[O-]
inactive: [1] | [6] | [2] | [3] | [8] | [4]

CCCCOC(=O)[C@@H](C)Oc1ccc(Oc2ccc(C#N)cc2F)cc1
inactive: [1] | [6] | [2] | [3] | [7] | [8] | [4] | [9]

CCOC(=O)COc1cc(-c2nn(C)c(OC(F)F)c2Cl)c(F)cc1Cl
inactive: [6] | [8] | [4] | [9]
active: [1] 20 µM | [2] 20 µM | [10] 4.37 µM

CC1=NNC(=O)N(/N=C/c2cccnc2)C1
inactive: [1] | [6] | [2] | [3] | [7] | [8] | [4] | [10]

CC1(C(=O)Nc2ccc(O)c(Cl)c2Cl)CCCCC1
inactive: [1] | [6] | [2] | [8] | [4] | [9]

CNC(=O)Oc1cccc2c1OC(C)(C)O2
active: [1] 20 µM | [2] 20 µM
inactive: [6] | [7] | [4]
